Hits are enriched below; roughly 19% of the tested compounds scored in any of these assays.
HT1080 IDH1KD tx = qHTS for induction of synthetic lethality in tumor cells producing 2HG: qHTS for the HT-1080-IDH1KD cell line | HT-1080 IDH1 knockdown viability, ATP luminescence, 48 h | 360,000 compounds, 2% hits | Potency, µM (series often up to 46.1 µM), without a hit: top-dose activity, negative = toxicity, most hits filed as cytotoxic;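 further: potency means the concentration at half of the fitted maximal effect; 0% = DMSO wells and -100% = cell-free medium wells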
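IDH1KD HT-1080 cells, 750/well, RPMI + 5% FBS; compound pinned after 2 h settling; 48 h, 37 °C; CellTiter-Glo luminescence; % activity normalised to DMSO and no-cell wells; curves fitted, classed by r2 and efficacy.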
IL-1B inflam inh = qHTS for Inhibitors of Inflammasome Signaling: IL-1-beta AlphaLISA Primary Screen | AID 743279, 2014 | THP-1 LPS/ATP IL-1B secretion, AlphaLISA, 16 h; stronger effect = lower value | 360,000 compounds, 4.7% hits | activity change, % at 57.5 µM; in the data active means activity change below about -50%; inconclusive means mostly about -30% to -49%
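THP-1 cells pretreated 1 hr with compounds (up to 57.5 uM final), then stimulated with LPS (250 ng/mL final) plus ATP (1.25 mM final); secreted IL-1B measured by AlphaLISA after 16 hr, decreased signal indicating inhibition.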
uPA generation = qHTS for Inhibitors of Cell Surface uPA Generation; cell surface uPA generation assay, qHTS; Potency, µM (series often up to 38.3 µM), inactives show top-dose activity change, negative = inhibition, hits mostly inhibitors; 330,000 compounds, 0.31% hits; active means well fitted inhibition curve with a large enough effect; inconclusive means small, poorly fitted or top-dose-only effect; inactive means no such curve, though single readings can be large or run the other way; tested in mouse RAW 264.7 cells; further: potency means the concentration at half of the fitted maximal effect; nearly all actives have a fitted effect of over 55% in size
DT40 TDP1 no CPT = qHTS for Inhibitors of human tyrosyl-DNA phosphodiesterase 1 (TDP1): qHTS in cells in absence of CPT; DT40 Tdp1-/- hTDP1 cells, no CPT, ATP luminescence, 48 h; Potency, µM (doses to about 46.2 µM), for the others: at the top dose activity change, negative = growth inhibition, usual class: inhibitors; 420,000 compounds, 15% hits; AID 686978, 2013; further: potency means the concentration at half of the fitted maximal effect; nearly all actives have a fitted effect of over 55% in size
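Growth of hTDP1-complemented DT40 Tdp1-knockout cells is measured by ATP luminescence after at least 48 hr compound exposure at 37 °C, with DMSO substituting for the 20 nM CPT used in the parallel screen.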
HT1080NT lethal = qHTS for induction of synthetic lethality in tumor cells producing 2HG: qHTS for the HT-1080-NT fibrosarcoma cell line; HT-1080-NT fibrosarcoma viability, CellTiter-Glo ATP luminescence, 48 h; AID 686970, 2013; 360,000 compounds, 1.6% hits; Potency, µM (top dose mostly 46.1 µM), without a hit: top-dose activity, negative = less viability, actives largely listed as cytotoxic;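 further: NT is the 2HG producing partner of a matched IDH1 knockdown line; potency means the concentration at half of the fitted maximal effect; 0% = DMSO-treated cells and -100% = media-only wells without cells; nearly all actives have a fitted effect of over 55% in size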
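HT-1080-NT fibrosarcoma cells (2HG-overproducing), 750 cells/well in RPMI with 5% FBS, dosed after 2 h and incubated 48 h at 37C. CellTiter-Glo luminescence normalized to DMSO and no-cell wells; concentration-response curves fitted and classed.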
DT40 TDP1 CPT = qHTS for Inhibitors of human tyrosyl-DNA phosphodiesterase 1 (TDP1): qHTS in cells in presence of CPT; Potency, µM (series often up to 46.2 µM), without a hit: top-dose activity change, negative = growth inhibition, hits mostly inhibitors; 420,000 compounds, 12% hits; chicken DT40 Tdp1-/-;hTDP1 cells + 20 nM CPT, ATP luminescence, 48 h; further: potency means the concentration at half of the fitted maximal effect; nearly all actives have a fitted effect of over 55% in size
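Cell growth measured by CellTiter-Glo luminescence after a minimum 48 h, 37 C compound exposure with 20 nM CPT in Tdp1-knockout DT40 cells stably expressing hTDP1, seeded 400/well; qHTS titration format.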
The depositor's hits bear a star; ? = inconclusive; . = no result shown; [ ] = dose if it differs, or a comment. Unless noted, the call rests on the fitted dose curve; in most records, active means well fitted curve in the direction sought with a large enough effect; inconclusive means small, poorly fitted or top-dose-only effect, or another doubt; inactive means no such curve, though single readings can be large; an effect the other way counts as inactive or inconclusive. Unless noted, on the % scale 0 is the no-effect control and ±100 the full control effect.

SMILES	HT1080 IDH1KD tx	IL-1B inflam inh	uPA generation	DT40 TDP1 no CPT	HT1080NT lethal	DT40 TDP1 CPT
C=CC[C@@H](CC(=O)N[C@H](CO)Cc1ccccc1)C(=O)N[C@@H](COC(=O)[C@@H](CC=C)CC(=O)OC(C)(C)C)Cc1c[nH]c2ccccc12	-9%	-27	19%	?	-5%	16µM*
COc1ccccc1OCC(=O)Nc1ccc(Cl)cc1C(=O)c1ccccc1	-15%	14	.	-25%	6%	?
Cc1cccc(-n2c(C)nc3ccccc3c2=O)c1C	-6%	5	-9%	21µM*	-18%	5.8µM*
CCCCNCc1cc(Cl)c(OCCC)c(OCC)c1	?	-64*	-7%	?	?	?
Cc1ccc(-n2c(=S)[nH]c3ccc(C)cc3c2=O)cc1	9%	12	.	-14%	-5%	?
CN(c1ccc(OCC(=O)N2CCN(C/C=C/c3ccccc3)CC2)cc1)S(=O)(=O)c1cccs1	-23%	-5	-10%	5.8µM*	-26%	13µM*
O=C(NCc1nc2ccccc2[nH]1)C1=C[C@@H](c2ccc(C(F)(F)F)cc2)C[C@@H](OCc2ccc(CO)cc2)O1	?	-12	?	18µM*	?	?
CNc1ccc2nc3ccccc3[n+](C)c2c1	15µM*	0	4.5µM*	0.73µM*	21µM*	1.2µM*
Cc1cccc(OP(=O)(Nc2ccc(F)cc2)Oc2cccc(C)c2)c1	?	-72*	6%	?	23µM*	-28%
COc1ccc(CC(C)NC2CCCCCC2)cc1 (stereo not given)	-11%	-1	-1%	?	2%	?
COC(=O)C1=C(c2cccc(OCc3ccccc3)c2)C[C@@H]2CC[C@H]1N2C	-17%	0	.	?	-28%	?
COC(=O)[C@]1(C)N[C@H](CN(C)S(=O)(=O)c2ccc(-c3ccccc3)cc2)[C@@H]2C(=O)N(Cc3ccccc3)C(=O)[C@@H]21	1%	-5	-5%	?	-6%	?
Cc1ccc(C(=O)N[C@@H](C)CN2C3=NC[C@@H](Cc4ccccc4)N3C[C@H]2Cc2ccc(O)cc2)cc1Br	?	-20	-11%	7.3µM*	?	6.5µM*
Cc1cc(=O)oc2c(C)c(OCC(=O)N3CCC(C(=O)O)(c4ccccc4)CC3)ccc12	-4%	6	-10%	-14%	-3%	-12%
O=C(CN1CCN(C(=O)COc2cccc(F)c2)CC1)Nc1ccc(Cl)c(C(F)(F)F)c1	-2%	?	-19%	5.2µM*	-6%	21µM*
CCN1C[C@@]2(OC(=O)c3ccccc3NC(C)=O)CCC(OC)[C@@]34C5CC6C(OC)C[C@@](O)(C(CC23)[C@@H]14)C5(O)C6OC (stereo not given in full)	.	.	.	4%	.	-3%
O=C(Oc1ccccc1)N1CCC[C@@]2(CCN(C(c3ccccc3)c3ccccc3)C2)C1	.	.	.	-23%	.	-8%
COc1cc(C)c(CN2CCN(c3ccccc3)CC2)cc1C	-8%	-4	.	-6%	-7%	-10%
C=CC(=O)OCCO	15%	-26	1%	-28%	0%	-27%
CCCC[C@@H](C)C[C@@H](C)C(=O)N(C)[C@@H](CC(C)C)C(=O)N[C@H](C(=O)N(C)[C@H](C(=O)N1C[C@@H](O)C[C@H]1C(=O)N1C(=O)C=C[C@@H]1C)C(C)C)C(C)OC(C)=O (stereo not given in full)	0.12µM*	-113*	-83%	0.0065µM*	0.029µM*	0.037µM*
N/C(=N\[N+](=O)[O-])N1CCN(C(=O)Oc2ccccc2)CC1	-1%	-8	2%	3%	10%	5%
O=C(CCN1CC=C(c2ccccc2)CC1)NCc1ccccc1	-1%	-5	.	-29%	1%	-8%
COc1ccccc1Sc1ccccc1CC(C)N (stereo not given)	-16%	-56*	1%	18µM*	-18%	15µM*
CC(=O)Nc1ccccc1C(=O)OCC(=O)c1ccc2ccccc2c1	-21%	-8	.	-3%	?	?
Cc1c(C(=O)N2CCC3(CC2)OCCO3)oc2ccc(S(=O)(=O)N3CCCCC3)cc12	5%	8	-2%	?	3%	?
SMILES	HT1080 IDH1KD tx	IL-1B inflam inh	uPA generation	DT40 TDP1 no CPT	HT1080NT lethal	DT40 TDP1 CPT
Cc1ccc2nc(N3CCN(C)CC3)[nH]c2c1	-5%	-1	3%	1%	-1%	-18%
COc1cccc(OC)c1-c1nn2c(-c3n[nH]c4c3CCC4)nnc2s1	.	.	.	5.6µM*	.	6.3µM*
Cc1ccc(OC(=O)N(C)C[C@H]2OCc3cnnn3CCCC(=O)N([C@H](C)CO)C[C@@H]2C)cc1	-1%	-21	.	?	2%	?
CC(C)CN(CC(C)C)C(=O)C1C2c3ccccc3C(c3ccccc32)C1C(=O)O (stereo not given)	3%	19	-5%	?	6%	-16%
CC(=O)C1(c2ccccc2)CCN(C(=O)C2CCC(=O)N(CCc3cccc(F)c3)C2)CC1 (stereo not given)	2%	9	-4%	23µM*	1%	-68%
Cc1ccc(CNS(=O)(=O)c2cc3c(cc2C)N(C)CCO3)cc1	0%	14	-2%	?	0%	?
CN1C(=O)C(=Cc2coc3ccccc3c2=O)C(=O)N(C)C1=O	10%	-7	7%	23µM*	4%	?
CC1CCN(C(=O)N2c3ccccc3Sc3ccccc32)CC1	-5%[9.24 µM]	13	6%	?	?	?
C=C(C)[C@H]1CN[C@H](C(=O)O)[C@@H]1CC(=O)O	.	.	.	0%	.	1%
CCCC[C@H](CN(N=O)[C@@H](Cc1ccccc1)CN(C)N=O)N(CCc1ccccc1)N=O	-9%	-9	3%	?	-2%	?
O=C(C(=C1N(Cc2ccc(Cl)nc2)CCN1Cc1ccc(Cl)nc1)[N+](=O)[O-])C(Cl)Cl	-1%	-71*	5%	16µM*	-2%	?
CC12CCC3C(=CCc4cc(O)ccc43)C1CCC2=O (stereo not given)	.	.	.	-34%	.	?
O=c1[nH]c2ccccc2n1C1CCN(C(c2cccc3ccccc23)c2nnnn2-c2ccc3c(c2)OCCO3)CC1 (stereo not given)	?	-26	.	2.6µM*	?	4.6µM*
COc1ccc(-n2c(CN3CCOCC3)nc3ccccc3c2=O)c(OC)c1	7%	-5	-1%	?	2%	?
